More than one record can exist for a structure, and the calls need not agree. Active and inactive are the calls of the source. The calls were made as follows: active = hit-call score of the fitted dose curve at least 0.9, where 1 is the maximum; inactive = score below 0.9.
experiment: ATG_PXRE_CIS: Attagene CIS-FACTORIAL HepG2 Assay for human Pregnane X Receptor Element (PXRE) (AID 2282957); conditions: HepG2 Attagene CIS-FACTORIAL PXRE reporter, mRNA; actives raise or lower the signal
Method: ATG_CIS is a cell-based, multiplexed-readout assay that uses HepG2, a human liver cell line, with measurements taken at 24 hours after chemical dosing in a 24-well plate.ATG_PXRE_CIS is one of 52 assay component(s) measured or calculated from the ATG_CIS assay. It is designed to make measurements of mRNA induction, a form of inducible reporter, as detected with fluorescence intensity signals by Reverse transcription polymerase chain reaction (RT-PCR) and Capillary electrophoresis technology.Data from the assay component ATG_PXRE_CIS was analyzed into 1 assay endpoint. This assay endpoint, ATG_PXRE_CIS, was analyzed with bidirectional fitting relative to DMSO as the negative control and baseline of activity. Using a type of inducible reporter, measures of mRNA for gain or loss-of-signal activity can be used to understand the reporter gene at the transcription factor-level as they relate to the gene NR1I2. Furthermore, this assay endpoint can be referred to as a primary readout, because this assay has produced multiple assay endpoints where this one serves a reporter gene function. To generalize the intended target to other relatable targets, this assay endpoint is annotated to the nuclear receptor intended target family, where the subfamily is non-steroidal.
Human liver HepG2 cells are transiently transfected with multiple reporter transcription units (MRTUs) in 6-well plates using FuGene 6 reagent (Roche; 3 ml FuGene/1 mg DNA). The MRTU constructs are regulated by a cis-regulating element (promoter). […] A major difference between the CIS and TRANS system is that in CIS activities of endogenous TFs are measured, whereas the TRANS assay evaluates changes in activities of exogenous, chimeric NR-Gal4 proteins. […] At the end of 24 hour incubation, total RNA was isolated using TriZol reagent (Invitrogen). The isolated RNA is then reverse-transcribed using oligo(dT) primer and Mo-MLV reverse transcriptase (Invitrogen) with DNAse I (Ambion) treatment for 30 min. The one-tenth of the produced cDNA was amplified by PCR using Taq DNA polymerase (Invitrogen) and two reporter sequence-specific primers. The PCR products were fluorescently labeled by primer extension with 6-arboxyfluorescein (6-FAM) 5'-labeled reporter sequence-specific primer (2 min at 95 C, 20 s at 68 C and 10 min at 72 C) and these products were digested with 5U of HpaI (New England Biolabs) for 2h at 37 C. The fragments were purified using Qiaquick PCR columns (Qiagen), analyzed on an ABI 3130xL genetic analyzer (Applied Biosystems) with peak positions identified by using a set of X-rhodamine (ROX)-labeled MapMarker1000 molecular weight standards (BioVentures). The raw capillary electrophoresis data was processed using Attagraph software (Attagene).

Structure (SMILES)	outcome	AC50
O=c1[nH]cnc2c1ncn2[C@H]1CC[C@@H](CO)O1	inactive	
OCc1c[nH]c2ccccc12		2.76 µM (active) [middle of 5 runs]
CC1(C)C(=O)N(Cl)C(=O)N1Cl	inactive	
O=C(Cl)C(F)(F)C(F)(F)C(F)(F)C(=O)Cl	inactive	
CCN(CC)C(=S)SSC(=S)N(CC)CC		161 µM (active)
CCCCCCCCCCCCCCCCOS(=O)(=O)O	inactive	
CCCCCCCCCCCCCCO		100 µM (active)
CCCCCCCCCC	inactive	
Cc1ccc(S(=O)(=O)NC(=O)NN2CCCCCC2)cc1	inactive	
Cc1ncc([C@@H](CCCCCCc2ccc3c(n2)NCCC3)CC(=O)O)cn1		27.6 µM (active)
NC(=O)N1c2ccccc2C=Cc2ccccc21		34.8 µM (active)
C[C@]12C=CC(=O)C=C1CC[C@H]1[C@@H]3C[C@@H](O)[C@](O)(C(=O)CO)[C@@]3(C)C[C@H](O)[C@@]12F	inactive	
CCc1ccc(O)c(C(C)(C)C)c1		15.9 µM (active)
C=CN1CCCC1=O	inactive	
CC(C)C(=O)Nc1ccc([N+](=O)[O-])c(C(F)(F)F)c1		2.87 µM (active)
OC[C@H]1O[C@@H]2O[C@H]3[C@H](O)[C@@H](O)[C@@H](O[C@H]4[C@H](O)[C@@H](O)[C@@H](O[C@H]5[C@H](O)[C@@H](O)[C@@H](O[C@H]6[C@H](O)[C@@H](O)[C@@H](O[C@H]7[C@H](O)[C@@H](O)[C@@H](O[C@H]1[C@H](O)[C@H]2O)O[C@@H]7CO)O[C@@H]6CO)O[C@@H]5CO)O[C@@H]4CO)O[C@@H]3CO		18.4 µM (active)
S=P(N1CC1)(N1CC1)N1CC1		12.1 µM (active) [middle of 4 runs]
NNC(=O)c1ccncc1	inactive	
NCC(F)(F)C(F)(F)C(F)(F)C(F)(F)F	inactive	
CCc1cccc(CC)c1N		27.7 µM (active)

Structure (SMILES)	outcome	AC50
C=CCc1cc(S(=O)(=O)c2ccc(O)c(CC=C)c2)ccc1O		2.77 µM (active)
COCc1nnc(-c2ccc[n+]([O-])c2)n1-c1c(Cl)c(Cl)cc2[nH]c(=O)c(=O)[nH]c12	inactive	
CC(C)CC(C)O (stereo not given)	inactive	
O=C(N[C@H](CO)[C@H](O)c1ccc([N+](=O)[O-])cc1)C(Cl)Cl	inactive	69.7 µM (active) [middle of 4 runs]
NC(N)=O	inactive	
Cc1nc(-c2ccccn2)ncc1C(=O)Nn1cc(C)c2cc(F)ccc21		4.24 µM (active)
c1ccc2c(c1)-c1cccc3c1c-2cc1ccccc13	inactive	
NC(=O)NN=Cc1ccc([N+](=O)[O-])o1	inactive	
O=C(O)c1ccc2c(c1)nc(C(=O)NC1CCN(C3CC3)CC1)n2Cc1cc(-c2ccc(Cl)s2)on1	inactive	
CCCc1ccccc1	inactive	
OCc1ccccc1	inactive	
O=C1CN(N=Cc2ccc([N+](=O)[O-])o2)C(=O)N1	inactive	
OC(CCl)CCl	inactive	
FC(F)C(F)(F)COCC1CO1 (stereo not given)	inactive	
CC[C@H](C)C(=O)O[C@H]1C[C@H](O)C=C2C=C[C@H](C)[C@H](CC[C@@H](O)C[C@@H](O)CC(=O)O)[C@H]21		48.1 µM (active)
OC(O)(C(F)C(O)(O)C(F)(F)F)C(F)(F)F	inactive	
COc1cc2c(c(OC)c1OC)-c1ccc(OC)c(=O)cc1[C@@H](NC(C)=O)CC2	inactive	
O=C(O)c1cccc(C[C@@H]2COc3ccc(OCc4nc5cc(F)ccc5s4)cc3[C@@H]2O)c1	inactive	
CCn1nc(C)c2c1C(=O)NCC(c1ccc(O)cc1)=N2	inactive	

Reference: PubChem BioAssay (EPA / NIEHS)
